# Source: PubChem BioAssay (NCI)
# Compounds without any hit were thinned out: in the full panel of roughly 79,000, 15% have a hit. A number with no mark means an inactive call. Activity calls are given as the source filed them. No stated cut-off is given here; in the data, active means growth inhibition above about 70%; inactive means the rest.
# Legend:
# [1] = NCI Yeast Anticancer Drug Screen. Data for the rad50 strain (AID 155);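 further: 0% = growth of vehicle-only cultures of the same strain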; settings: S. cerevisiae rad50 strain growth inhibition, hits give high values
# Summary of the method: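 Compounds were tested on a yeast strain with an engineered DNA damage repair alteration; the reported value is growth inhibition normalised to vehicle treatment.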
# [2] = NCI Yeast Anticancer Drug Screen. Data for the mec2-1 strain (AID 157); settings: S. cerevisiae mec2-1 strain, hits give high values
# Summary of the method: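 Readout is yeast growth inhibition, normalised to vehicle-treated controls, in the mec2-1 strain exposed to compound.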
# [3] = NCI Yeast Anticancer Drug Screen. Data for the sgs1 mgt1 strain (AID 161);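 further: 0% = growth of cultures given vehicle only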; settings: S. cerevisiae sgs1 mgt1 strain, hits give high values
# Summary of the method: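 This yeast growth screen uses a strain with defined DNA-repair lesions; compound-treated growth is compared with vehicle-treated growth.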
# [4] = NCI Yeast Anticancer Drug Screen. Data for the cln2 rad14 strain (AID 165);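 further: 0% = growth equal to vehicle treated cultures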; settings: S. cerevisiae cln2 rad14 strain, hits give high values
# Summary of the method: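 Relative to vehicle controls, growth inhibition of compound-treated cln2 rad14 yeast was recorded.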
# [5] = NCI Yeast Anticancer Drug Screen. Data for the bub3 strain (AID 167); settings: S. cerevisiae bub3 mutant strain, hits give high values
# Summary of the method: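 Growth of a checkpoint-deficient yeast mutant is measured after compound exposure. Values represent inhibition relative to vehicle.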
# [6] = NCI Yeast Anticancer Drug Screen. Data for the mlh1 rad18 strain (AID 175); settings: S. cerevisiae mlh1 rad18 strain growth inhibition, hits give high values
# Summary of the method: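 Test agents were incubated with a yeast strain of defined genotype (DNA damage repair defect). Inhibition of growth was derived by comparison with vehicle-exposed cultures.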
# [7] = at 5.0 µM (retest, dose inferred, filed as 0.5)
# [8] = at 50.0 µM (retest, dose inferred, filed as 5.0)
SMILES,"growth inhibition [1, 7]","growth inhibition [1, 8]",growth inhibition ([1]; at 50.0 µM),"growth inhibition [2, 7]","growth inhibition [2, 8]",growth inhibition ([2]; at 50.0 µM),"growth inhibition [3, 7]","growth inhibition [3, 8]",growth inhibition ([3]; at 50.0 µM),"growth inhibition [4, 7]","growth inhibition [4, 8]",growth inhibition ([4]; at 50.0 µM),"growth inhibition [5, 7]","growth inhibition [5, 8]",growth inhibition ([5]; at 50.0 µM),"growth inhibition [6, 7]","growth inhibition [6, 8]",growth inhibition ([6]; at 50.0 µM)
CCN(CC)CCN(C)c1ccc(CO)c2c1C(=O)c1ccccc1S2=O (configuration not stated),5%,74% (active),95.8% (active),-3%,28%,60.9%,-5%,78% (active),96.3% (active),2%,23%,33.5%,2%,9%,82.4% (active),-1%,73% (active),97.9% (active)
C/C(=N\NC(=O)N/N=C(\C)c1ccccn1)c1ccccn1,0%,16%,-6.55%,-18%,-16%,16.8%,7%,24%,35.9%,-21%,1%,2.95%,2%,-13%,35.5%,14%,-6%,-5.95%
O=C(O)C(Cc1ccccc1)N=Cc1ccc(O)cc1 (configuration not stated),70% (active),97% (active),11.1%,58%,99% (active),11.8%,79% (active),98% (active),6.8%,33%,97% (active),43.8%,43%,98% (active),20.2%,68%,98% (active),-1.05%
COc1cccc(C2c3cc4c(cc3OC(N3CCOCC3)C2C)OCO4)c1 (configuration not stated),25%,16%,-11.8%,14%,6%,-9.25%,9%,7%,3.2%,11%,6%,8.45%,26%,13%,0.2%,20%,13%,-3.05%
O=C(COc1ccc(Br)cc1Br)N1N=C(c2ccc([N+](=O)[O-])o2)CC1(O)c1ccccc1 (configuration not stated),23%,23%,19.4%,6%,6%,71.2% (active),12%,12%,70.7% (active),0%,0%,76.2% (active),7%,7%,59.6%,22%,22%,58.8%
Cc1cc(O)c(C(=O)/C=C/c2ccnc3ccccc23)c(=O)o1,-7%,5%,-9.7%,-17%,-1%,-6.65%,6%,20%,-2%,11%,8%,-13.4%,22%,8%,-4.8%,15%,8%,-23.2%
OC1CCC(COC(c2ccccc2)(c2ccccc2)c2ccccc2)O1 (configuration not stated),-8%,98% (active),98.6% (active),5%,99% (active),98.5% (active),-19%,99% (active),98% (active),5%,98% (active),98.2% (active),4%,96% (active),99% (active),0%,99% (active),98.1% (active)
CC(CCOP(=O)(O)OCCC(C)CC(C)(C)C)CC(C)(C)C (configuration not stated),-3%,20%,11.8%,-9%,13%,62.6%,-4%,52%,35.4%,-2%,45%,51%,-19%,10%,71.4% (active),3%,19%,47.8%
CCCCN(CCCC)CCC(O)c1cc2c(c3ccccc13)CCCC2 (configuration not stated),1%,99% (active),99.4% (active),5%,100% (active),99.2% (active),10%,100% (active),99.7% (active),0%,98% (active),67.1%,10%,99% (active),97.8% (active),9%,99% (active),99.5% (active)
O=C(N/C(=C\c1ccc2c(c1)OCO2)c1nc2ccccc2s1)c1ccccc1,19%,98% (active),97% (active),1%,98% (active),97.9% (active),38%,98% (active),98.1% (active),10%,97% (active),96.8% (active),19%,98% (active),96.8% (active),18%,97% (active),97.5% (active)
Cc1cc(C)c(S(=O)(=O)n2ccnc2)c(C)c1,-15%,-45%,-13.9%,0%,-11%,-29.6%,-17%,-4%,-6.05%,-3%,8%,6.55%,-8%,-26%,10.3%,-36%,-77%,-0.9%
COC(=O)C12OCC34C(CC5C(C)C6=CC(=O)OC6=CC5(C)C3C(O)C1O)OC(=O)C(O)C24 (configuration not stated),26%,84% (active),89.7% (active),30%,82% (active),91.4% (active),-18%,94% (active),91% (active),-6%,96% (active),88.1% (active),-2%,95% (active),89.3% (active),33%,93% (active),81.3% (active)
Cc1c(C(=O)N(CCO)CCO)[n+](=O)c2ccccc2n1[O-],5%,3%,28.9%,13%,7%,-5.35%,38%,18%,14.7%,1%,2%,39%,3%,26%,-5.1%,31%,13%,65.7%
COc1ccc2nc3cc(Cl)ccc3c(NCCC[N+](C)(C)CCCCCCCCCCCCCCCC[N+](C)(C)CCCNc3c4ccc(Cl)cc4nc4ccc(OC)cc34)c2c1,85% (active),99% (active),49.2%,76% (active),99% (active),43.6%,77% (active),98% (active),40.4%,76% (active),98% (active),76.6% (active),85% (active),99% (active),47.2%,92% (active),99% (active),97.8% (active)
O=C1C(Cl)=C(Nc2ccc(S(=O)(=O)O)cc2)C(=O)c2ccccc21,23%,99% (active),99.5% (active),33%,100% (active),99.6% (active),35%,100% (active),99.6% (active),12%,99% (active),99.3% (active),74% (active),99% (active),99.5% (active),26%,99% (active),99.4% (active)
C1Cc2c3c4c(c5c2C(C1)CCC5)CCCC4CCC3,-5%,8%,-11.5%,1%,17%,10.3%,-1%,13%,0%,3%,-1%,34.2%,15%,8%,-0.85%,-1%,10%,-2.25%
CCC(CC)COC(=O)c1cccnc1,1%,99% (active),97.7% (active),-19%,99% (active),99.1% (active),0%,99% (active),98.2% (active),-4%,99% (active),96.9% (active),-6%,98% (active),97.8% (active),0%,98% (active),97.5% (active)
COc1cc(O)c2c(c1)C(O)C(O)CC1OC1C(=O)/C=C/CC(C)OC2=O (configuration not stated),80% (active),98% (active),91.5% (active),59%,99% (active),93.3% (active),64%,99% (active),93.1% (active),61%,99% (active),92.2% (active),79% (active),99% (active),92% (active),81% (active),98% (active),92% (active)
BrCc1ccc2ccc3ccc(CBr)nc3c2n1,2%,83% (active),69.7%,11%,91% (active),43.5%,11%,95% (active),63.9%,-12%,89% (active),24.8%,-4%,94% (active),45%,8%,95% (active),64.8%
